PTHR1 ag: agonists of human PTHR1 parathyroid hormone receptor | Q03431 | HEK293 GP2 PTHR1 cells, GloSensor cAMP luminescence, 1 h | Potency, µM (doses to about 115 µM), hits mostly activators | 0.075% of 410,000 active | AID 743266; further: nearly all actives have a fitted effect of over 55% in size
Target sequence (Q03431 whole entry, looked up): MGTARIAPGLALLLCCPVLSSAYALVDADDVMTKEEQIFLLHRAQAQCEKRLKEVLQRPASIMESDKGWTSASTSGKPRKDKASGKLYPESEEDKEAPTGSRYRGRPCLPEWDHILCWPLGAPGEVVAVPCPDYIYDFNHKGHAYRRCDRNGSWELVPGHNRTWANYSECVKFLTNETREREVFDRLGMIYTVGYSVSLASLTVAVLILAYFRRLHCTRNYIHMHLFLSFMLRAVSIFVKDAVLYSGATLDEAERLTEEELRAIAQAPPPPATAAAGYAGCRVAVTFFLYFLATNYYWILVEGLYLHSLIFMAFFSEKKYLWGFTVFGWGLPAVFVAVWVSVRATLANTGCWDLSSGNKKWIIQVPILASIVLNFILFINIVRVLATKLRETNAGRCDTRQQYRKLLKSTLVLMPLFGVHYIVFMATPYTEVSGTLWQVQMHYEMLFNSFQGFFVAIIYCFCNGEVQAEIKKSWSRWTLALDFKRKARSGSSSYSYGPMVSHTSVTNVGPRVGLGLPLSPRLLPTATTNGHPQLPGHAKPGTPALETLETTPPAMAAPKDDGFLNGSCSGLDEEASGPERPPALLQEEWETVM
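HEK-293-derived GP2 cells expressing PTHR1 and a GloSensor cAMP reporter, 3,000/well, plated overnight, given luciferin plus IBMX (each 0.5 mM as added) for 1 h at 37 °C, then compound for 1 h at 37 °C. Luminescence was read after 15 min at room temperature.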
GLP1R ag: GLP-1 receptor (human) agonism. P43220. HEK293 GLP-1R CRE-luciferase, luminescence, 4-6 h; cells express a hypersensitive GLP-1R form. 0.007% of 380,000 active. Potency, µM (titrated, usually from 45.6 µM), actives largely listed as activators
HEK293 tox: cytotoxicity in counter-screen for GLP-1R inverse agonists; HEK293 cAMP-luciferase reporter cells, luminescence, 24 h; Potency, µM (doses to about 38.3 µM), usual class: inhibitors; 0.13% of 410,000 active; AID 624418;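 further: loss of luciferase light is scored as toxicity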
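Here, cytotoxicity is scored as loss of luminescence. The MLSMR collection was tested on cells seeded in medium containing 10% Nu serum, with a 24 hr compound exposure preceded by 12 hours of culture.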
GLP-1R inv ag: inverse agonists of human GLP-1 receptor; 1.6% of 410,000 active; HEK293 GLP-1R CRE-luciferase, luminescence, 24 h; GLP-1R form is constitutively active; Potency, µM (doses to about 38.3 µM), usual class: inhibitors; AID 624417; P43220; further: nearly all actives have a fitted effect of over 55% in size
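Constitutively active GLP-1R drives a cAMP-responsive luciferase in stably transfected HEK293 cells; test compounds are added after overnight (12 h) attachment and left 24 hr, and signal loss in luminescence marks inhibition.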
Of the large screens only hits and unclear results are named; the others gave an inactive call; ! = not confirmed by another sample. Shown are actives, neighbours in structure and some others; about 1.7% of the full set was active somewhere. The call rests on the fitted dose curve; in most records, active means well fitted curve in the direction sought with a large enough effect; inconclusive means small, poorly fitted or top-dose-only effect, or another doubt; inactive means no such curve, though single readings can be large; an effect the other way counts as inactive or inconclusive.

CCCCOc1ccc(C(=O)NCc2nnnn2-c2ccc(C)c(C)c2)cc1	GLP-1R inv ag inconclusive (no result: GLP1R ag)
O=C(Nc1cccc([N+](=O)[O-])c1)NC1CCCCCCC1	GLP-1R inv ag 10µM
Cc1ccccc1OCc1nc2ccccc2n1Cc1ccccc1Cl	GLP-1R inv ag 3.55µM (no result: GLP1R ag)
CSc1nn(Cc2ccccc2C)c(NC(C)=O)c1S(=O)(=O)c1ccc(C)cc1	GLP-1R inv ag inconclusive (no result: GLP1R ag)
CCCc1cc(=O)[nH]c2nnc(SCC)n12	none (no result: GLP1R ag)
CC1CCN(c2ccc(-c3cccc(NC(=O)C(F)(F)F)c3)nn2)CC1	GLP-1R inv ag 1µM
Cc1ccc(-c2nc(CS(=O)(=O)CC(=O)NCCCN(Cc3ccccc3)C(C)C)c(C)o2)cc1	HEK293 tox inconclusive, GLP-1R inv ag 4.5µM
CCC(=O)Nc1cccc(-c2ccc(N3CCC(C)CC3)nn2)c1	none
COCCn1nnnc1C(c1cc2cc(C)ccc2[nH]c1=O)N1CCN(C2CCCCC2)CC1 (stereo not given)	HEK293 tox 11.2µM
N/C(=N\OC(=O)c1cccc(Br)c1)c1ccccn1	GLP-1R inv ag 6.3µM
O=C(CN1c2ccccc2Sc2ccccc21)NNC(=O)Nc1cccc(Cl)c1	HEK293 tox inconclusive, GLP-1R inv ag 3.5µM
Cn1c(=O)c(NC2CCCCC2)c2c3c(cccc31)C(=O)c1ccccc1-2	GLP-1R inv ag 10µM
CCOC(=O)Cn1c(=O)n(C2CCCCC2)c2nc(-c3ccc(Cl)cc3)nc(C(N)=O)c21	none
CCCCCCCCCCCCCCCCCC(=O)OCCO	none (no result: PTHR1 ag, HEK293 tox, GLP-1R inv ag)
CCC1CCCCN1C(=O)Cn1c(=O)oc2cc(S(=O)(=O)N3CCCCC3)ccc21 (stereo not given)	none (no result: GLP1R ag)
Cc1[nH]c2ccccc2c1C(C[N+](=O)[O-])c1cccs1 (stereo not given)	GLP-1R inv ag inconclusive
CCCc1[nH]c2ccc(C#N)cc2c1CCC	HEK293 tox inconclusive, GLP-1R inv ag 10µM
O=C(NC12CC3CC(CC(C3)C1)C2)N1CCN(c2nc(-c3ccccc3)cs2)CC1	GLP-1R inv ag 3.16µM
CC1(C)CC(=O)CC2(C1)NCC(c1ccccc1)c1c2[nH]c2ccccc12 (stereo not given)	GLP-1R inv ag 10µM
O=C(/C(=C/c1ccc(Cl)cc1)c1nc2ccccc2[nH]1)c1cccs1	HEK293 tox inconclusive, GLP-1R inv ag 4.47µM
COc1ccc(C)cc1NC(=O)N1CCCn2nc(C)cc21	none (no result: GLP1R ag)
Cc1ccc(-c2nnc(CSc3nnc(COc4cccc5ccccc45)n3-c3ccccc3)o2)cc1	GLP-1R inv ag 11µM
Cc1cccc(COCC(Cc2ccccc2)N2CCN(C(=O)c3ccc(C(F)(F)F)cc3)CCC2=O)c1 (stereo not given)	GLP-1R inv ag 11.2µM
Cc1ccc(CSc2nc3c(c(N(C)C)n2)CCCC3)cc1	GLP-1R inv ag 11µM
COc1ccc(OCc2cc(C(=O)NCCc3ccccc3)no2)c(Cl)c1	GLP-1R inv ag 4.5µM
C[C@H](O)[C@@H]1CN2CCc3c([nH]c4ccc(-c5ccc6c(c5)OCO6)cc34)[C@@H]2C[C@@H]1N(C)C(=O)Nc1ccc(F)cc1	HEK293 tox inconclusive, GLP-1R inv ag 4µM
O=C1Nc2cc(C(=O)NCCCN3CCCC3)ccc2S/C1=C\c1ccccc1	GLP-1R inv ag 10µM
CCN(CC)CCNC(=O)C1CCN(S(=O)(=O)c2c(C)noc2/C=C/c2ccccc2F)CC1	HEK293 tox inconclusive, GLP-1R inv ag 3.16µM!
Nc1c(-c2ccccc2)cnn1-c1cccc(Cl)c1	GLP-1R inv ag inconclusive
Cc1cccc(N2CCN(C(=O)C3CCCN(S(=O)(=O)c4cccc5nsnc45)C3)CC2)c1C (stereo not given)	none
C=CCNC(=O)N1CCc2[nH]c3ccc(F)cc3c2C1	none
O=C(COc1ccc(F)cc1)OCc1cc(=O)n2nc(C3CC3)sc2n1	none (no result: GLP1R ag)
Cc1cccc(OCC(=O)NC2CCCc3ccccc32)c1C (stereo not given)	GLP-1R inv ag 2µM
O=C(Nc1cccc(Cl)c1)C1=Cc2cc(Cl)ccc2OC1	GLP-1R inv ag 10µM
CCc1ccc(NC(=O)Nc2cn(C)c(=O)c3ccccc23)cc1	none (no result: GLP1R ag)
CC(=O)c1sc2c(c1OC(=O)c1ccc(Cl)cc1Cl)c(=O)n(-c1ccccc1)c(=S)n2-c1ccccc1	GLP-1R inv ag 7.9µM
Cc1cc(C)c(NC(=O)Cn2nnc(-c3nc(-c4ccncc4)no3)c2N)c(C)c1	none (no result: GLP1R ag)
COc1ccc(-c2csc3ncnc(NCCCO)c23)cc1	none
COCCn1c(C)cc(C(=O)CSc2nc3ccccc3c(=O)n2Cc2ccco2)c1C	none
COc1cccc(NC(=O)C(Cc2ccccc2)n2cccc2)c1 (stereo not given)	GLP-1R inv ag 11µM
CCOC(=O)c1c(NC(=O)COc2ccc(Br)cc2)sc(C(C)=O)c1C	none (no result: GLP1R ag)
CC(C)CNC(=S)N1CCC(Cc2ccccc2)CC1	HEK293 tox inconclusive, GLP-1R inv ag 3.2µM
Cc1cc(C)c(OCCCNCc2ccccc2)c(Br)c1	HEK293 tox inconclusive, GLP-1R inv ag inconclusive
CN(C)c1ccc(N=Nc2nccs2)cc1	HEK293 tox 11µM, GLP-1R inv ag inconclusive
CC(C)c1ccc(NC(=O)C2CCCN2S(=O)(=O)c2ccc3nc(-c4ccccc4)[nH]c3c2)cc1 (stereo not given)	GLP-1R inv ag 8.9µM (no result: GLP1R ag)
Cc1ccc2c(c1)N(C(=O)N1CCC(C(=O)NCCc3ccc(Cl)cc3)CC1)CC(C)O2 (stereo not given)	none (no result: GLP1R ag)
Cc1ccc(C)c(SCC(=O)OC/C(O)=C(\C#N)c2nc3ccccc3[nH]2)c1	HEK293 tox inconclusive, GLP-1R inv ag inconclusive
CCOc1ccccc1CNCc1cccn1-c1nnc(N2CCN(c3ccccc3)CC2)s1	HEK293 tox inconclusive, GLP-1R inv ag inconclusive (no result: GLP1R ag)
O=S(=O)(O)OCC1OC(COS(=O)(=O)O)(C2(OS(=O)(=O)O)OC(CO)C(OS(=O)(=O)O)C(OS(=O)(=O)O)C2OS(=O)(=O)O)C(OS(=O)(=O)O)C1OS(=O)(=O)O (stereo not given)	none (no result: PTHR1 ag, HEK293 tox, GLP-1R inv ag)
CCCCCCCCCCCCCCCCCCNC(=O)OC1CCN(C(=O)OC[C@H](COC(=O)N(Cc2cccc[n+]2CC)C(=O)c2ccccc2OC)OC)CC1	none (no result: PTHR1 ag, HEK293 tox, GLP-1R inv ag)
CCN(C(=O)c1ccc2c(c1)OCO2)C12CC3CC(CC(C3)C1)C2	GLP-1R inv ag 11µM
Cc1ccc(NC(=O)CSc2n[nH]c(-c3ccc(F)cc3)n2)cc1F	none (no result: GLP1R ag)
Cn1c(/C=C/c2ccccc2)nc2ccccc21	GLP-1R inv ag 4.5µM
O=C(CSc1nc2ccccc2s1)N1N=C(c2cccs2)CC1c1ccc(F)cc1 (stereo not given)	GLP-1R inv ag 4µM
